PubChem BioAssay
Active and inactive are the calls of the source.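 How the source made its calls, unless noted: active means fluorescence slope higher than the sample average by over 3 SD (cut at about -0.22 in these data, passing the limit was not always enough); inactive means the rest.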

Assays:
[1] = inhibitors of TNFa-induced NFkB p65 translocation, primary screen, imaging, HUVEC, MLSMR starter and 10KST1 sets (AID 438;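 active means inhibition above 20% together with a positive visual image hit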;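 further: compound added about 3h40 before a 20 min TNFalpha stimulation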;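 on inhibition: signal is the nuclear over cytoplasmic p65 intensity ratio per well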); conditions: HUVEC TNFa-induced p65 nuclear translocation; cell count: measured here: nuclei count (cytotoxicity indicator), at 2.08 µM; inhibition: at 2 µM, stronger effect = higher value, 0% TNFa-plus-vehicle, 100% no-TNFa wells
[2] = reduction of polyQ htt aggregates in cells – imaging, exon1htt(103Q)mCFP cells, high-content imaging, primary screen (AID 483;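 active means visual image review flags a hit and inhibition of aggregation exceeds 20%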;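 further: compound exposure lasted 3 days before fixation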;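 on nuclei count: percent of the per-plate median nuclei count of sample wells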); conditions: exon1htt(103Q)mCFP cell line, aggregate imaging, at 2 µM; inhibition of aggregation: stronger effect = higher value; nuclei count: measured here: cell count, toxicity
[3] = endothelial E-selectin expression blockers – imaging, HUVEC, immunofluorescence, MLSMR starter and 10KST1 sets, primary screen (AID 487;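 active means visually confirmed hit in the image check and inhibition above 20%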;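 on inhibition: signal is fraction of cell area covered by stained E-selectin grains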;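 on nuclei count: 100% = median nuclei count of all wells on the same plate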); conditions: HUVEC TNFalpha-induced E-selectin immunofluorescence imaging, at 2 µM; inhibition: stronger effect = higher value; nuclei count: measured here: cell number, toxicity
[4] = molecular target: Voltage-gated potassium channel subunit beta-2 (Rattus norvegicus) (UniProt P62483); assay: inhibitors of rat Kvbeta2 reductase activity – biochemical, NADPH fluorescence, primary screen (AID 622); conditions: recombinant KvBeta, 4-cyanobenzaldehyde reduction, at 10 µM, stronger effect = higher value;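 further: slope of raw intensity against log time taken from 70 to 1610 s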
[5] = molecular target: Voltage-gated potassium channel subunit beta-2 (Rattus norvegicus) (UniProt P62483); assay: enhancers of rat Kvbeta2 NADPH turnover – biochemical, NADPH fluorescence, primary screen (AID 623;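 active means NADPH fluorescence slope more negative than the mean of all samples by about 3 SD, 99.7% confidence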;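 further: fluorescence intensity change per second fitted from 20 to 320 s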); conditions: Recombinant KvBeta, NADPH fluorescence decrease slope, 10 min; at 10 µM; stronger effect = lower value
[6] = molecular target: Alpha-2C adrenergic receptor (Homo sapiens) (UniProt P18825); assay: compounds altering alpha2C-coupled GIRK flux – cell-based, HEK293 alpha2C/GIRK1/2, thallium flux, primary screen (AID 624;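 active means fluorescence slope after compound addition differing from the mean of all screened samples at 99.7% confidence, in either direction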;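 further: slope of fluorescence ratio to pre-addition baseline per second over 15 to 24 s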); conditions: thallium flux BTC fluorescence, at 10 µM, actives lie on both sides
[7] = blockers of RIG-like receptor reporter activation – cell-based, Sendai virus stimulus, luciferase, 10K MLSCN set, TLR/RLR signaling modifier project, primary screen (AID 602276;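 active means inhibition at or above 50% at 10 µM; inactive means inhibition below 50%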;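 further: firefly luciferase from ISG56 promoter only with Renilla not read in this screen; 0% = Sendai virus plus DMSO and 100% = medium plus DMSO without virus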); conditions: HEK293 RL24 IRF3 luciferase reporter, at 10 µM, stronger effect = higher value
[8] = TLR3 IRF3 reporter activation blockers – cell-based, poly I:C stimulus, luciferase, 10K MLSCN set, primary screen (AID 602277;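 active means inhibition of the reporter signal at or above 50%; inactive means inhibition below 50%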); conditions: HEK293-TLR3 RL24 IRF3 luciferase reporter, at 10 µM, stronger effect = higher value

Sequence of Alpha-2C adrenergic receptor (Homo sapiens) (P18825 whole entry, looked up): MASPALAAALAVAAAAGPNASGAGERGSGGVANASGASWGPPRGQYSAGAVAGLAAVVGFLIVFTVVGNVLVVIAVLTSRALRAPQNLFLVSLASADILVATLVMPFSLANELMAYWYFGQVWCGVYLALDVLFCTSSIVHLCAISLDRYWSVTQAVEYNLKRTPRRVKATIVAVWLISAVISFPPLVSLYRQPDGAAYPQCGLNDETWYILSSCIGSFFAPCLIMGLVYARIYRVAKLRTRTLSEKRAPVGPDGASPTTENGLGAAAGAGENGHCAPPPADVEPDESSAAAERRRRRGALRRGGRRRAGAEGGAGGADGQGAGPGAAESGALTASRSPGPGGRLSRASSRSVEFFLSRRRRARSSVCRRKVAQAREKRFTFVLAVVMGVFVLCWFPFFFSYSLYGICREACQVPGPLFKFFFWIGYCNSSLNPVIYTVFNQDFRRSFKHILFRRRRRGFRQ
Sequence of Voltage-gated potassium channel subunit beta-2 (Rattus norvegicus) (P62483 whole entry, looked up): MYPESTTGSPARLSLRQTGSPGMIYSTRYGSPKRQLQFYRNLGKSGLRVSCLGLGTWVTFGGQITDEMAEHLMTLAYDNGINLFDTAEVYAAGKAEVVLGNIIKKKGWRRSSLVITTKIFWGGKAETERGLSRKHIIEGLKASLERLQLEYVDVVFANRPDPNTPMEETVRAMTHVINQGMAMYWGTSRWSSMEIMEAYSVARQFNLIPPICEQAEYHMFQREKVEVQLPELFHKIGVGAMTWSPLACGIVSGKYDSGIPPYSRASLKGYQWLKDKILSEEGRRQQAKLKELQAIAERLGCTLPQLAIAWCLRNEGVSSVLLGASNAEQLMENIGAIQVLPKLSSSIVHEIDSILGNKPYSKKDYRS

SMILES | cell count [1] | inhibition [1] | inhibition of aggregation [2] | nuclei count [2] [%] | inhibition [3] | nuclei count [3] [%] | fluorescence slope [4] | NADPH fluorescence slope [5] | slope [6] | inhibition [7] | inhibition [8]
COc1ccc(C(C)N2CC34C=CC(O3)C(C(=O)OCC(C)C)C4C2=O)cc1 (stereo not drawn) | 589 | 9.1% (inactive) | 3.8% (inactive) | 75.7 | 8.2% (inactive) | 93.5 | -0.541 (inactive) | -4.3e-05 (inactive) | 0.00626 (inactive) | 13.5% (inactive) | 23.7% (inactive)
COC(=O)Oc1c(Br)c(=O)oc2ccccc12 | 594 | 7.7% (inactive) | -8.6% (inactive) | 99.4 | -49.4% (inactive) | 110 | -0.443 (inactive) | -3.2e-05 (inactive) | 0.00521 (inactive) | -15.5% (inactive) | -23.7% (inactive)
Cc1ccc(Cn2ccc(NC(=O)c3cc(-c4cccs4)on3)n2)cc1 | 407 | 0.9% (inactive) | -11.4% (inactive) | 96.9 | -33.4% (inactive) | 99.3 | -0.493 (inactive) | -1.8e-05 (inactive) | 0.00693 (inactive) | -3.96% (inactive) | -7.39% (inactive)
C/C=C/Cn1c(Br)nc2c1c(=O)[nH]c(=O)n2C | 650 | 10.6% (inactive) | -10.8% (inactive) | 73 | 20.1% (inactive) | 103 | -0.625 (inactive) | -4.7e-05 (inactive) | 0.00443 (inactive) | 15.1% (inactive) | 10.7% (inactive)
COc1ccc(-c2nc3c(c(=O)n(C)c(=O)n3C)n2CC2CC(c3ccccc3)=NO2)cc1OC (stereo not drawn) | 233 | -3.2% (inactive) | 5.3% (inactive) | 87.9 | -3.5% (inactive) | 86.7 | -0.587 (inactive) | -2.7e-05 (inactive) | 0.00673 (inactive) | 29.6% (inactive) | 30.8% (inactive)
CC(=O)OCC1OC(c2ccccc2)C(OC(C)=O)C(OC(C)=O)C1OC(C)=O (stereo not drawn) | 274 | -5% (inactive) | 15.4% (inactive) | 59.7 | -26.4% (inactive) | 106 | -0.351 (inactive) | -2.1e-05 (inactive) | 0.00646 (inactive) | 6.22% (inactive) | 34.3% (inactive)
Cc1ccc(C)c(S(=O)(=O)C(C#N)c2nc3ccccc3nc2N2CC(C)OC(C)C2)c1 (stereo not drawn) | 358 | -4.1% (inactive) | -3.8% (inactive) | 103 | -84.3% (inactive) | 125 | -0.494 (inactive) | -1.6e-06 (inactive) | 0.00382 (inactive) | 32.7% (inactive) | 2.87% (inactive)
COC(=O)c1ccccc1NC(=O)COc1ccc(S(=O)(=O)N2CCCC2)cc1C | 618 | 7% (inactive) | 10.3% (inactive) | 88.3 | 44.3% (inactive) | 98.4 | -0.405 (inactive) | 4.1e-06 (inactive) | 0.00334 (inactive) | 16.3% (inactive) | 6.91% (inactive)
O=C(c1cccs1)N1CCN=C1SCc1ccccc1 | 435 | 3.1% (inactive) | 6.2% (inactive) | 106 | -33.5% (inactive) | 111 | -0.445 (inactive) | -9.7e-05 (inactive) | 0.00597 (inactive) | 2.79% (inactive) | -0.0227% (inactive)
CCN(CC)Cc1csc(C(N)=O)c1 | 617 | -1.2% (inactive) | 0.5% (inactive) | 102 | -26% (inactive) | 83 | -0.612 (inactive) | -6.9e-06 (inactive) | 0.00652 (inactive) | 5.97% (inactive) | 23.4% (inactive)
COc1ccc(-c2ccc(-c3noc(-c4ccccc4OC)n3)c(OC)n2)cc1 | 294 | 16.9% (inactive) | -30.2% (inactive) | 86.6 | -1.9% (inactive) | 111 | -0.0455 (inactive) | -3.2e-06 (inactive) | 0.00463 (inactive) | -0.193% (inactive) | -36.2% (inactive)
CCCn1c(C)nc2c(c1=O)c1nc3ccccc3nc1n2CCc1ccccc1 | 470 | -3.1% (inactive) | 6.9% (inactive) | 100 | -102% (inactive) | 222 | -0.303 (inactive) | 2.6e-05 (inactive) | 0.00428 (inactive) | 3.36% (inactive) | 0.543% (inactive)
CCOC(=O)CC12CN3CN(C1)CC(CC(=O)OCC)(C3)C2=O | 596 | -28.6% (inactive) | 7.3% (inactive) | 83.7 | -54.7% (inactive) | 110 | -0.497 (inactive) | -2.2e-05 (inactive) | 0.00533 (inactive) | -1.85% (inactive) | 25.3% (inactive)
CCOc1cccc(C(=O)N(Cc2ccc(F)cc2)C2CCS(=O)(=O)C2)c1 (stereo not drawn) | 461 | 9.3% (inactive) | -23.1% (inactive) | 92.3 | -116% (inactive) | 219 | -0.415 (inactive) | -3.8e-05 (inactive) | 0.0041 (inactive) | 14.6% (inactive) | 40.1% (inactive)
CC(C)(C)OC(=O)N1CC=C2C(C#N)=C(N)C(C#N)(C#N)C(c3cccs3)C2C1 (stereo not drawn) | 828 | 2.4% (inactive) | 16.5% (inactive) | 102 | -132% (inactive) | 106 | -0.476 (inactive) | -2.5e-05 (inactive) | 0.00419 (inactive) | 13.2% (inactive) | 8.03% (inactive)
COC(=O)c1ccc(-c2ccco2)n1Cc1nc(-c2ccc(OC)c(OC)c2)oc1C | 470 | -0.5% (inactive) | 19% (inactive) | 113 | -28% (inactive) | 93.4 | -0.308 (inactive) | -4.8e-05 (inactive) | 0.00465 (inactive) | 12.2% (inactive) | -0.464% (inactive)
CC(C)CCn1c(=O)c2ccccc2n2c(CN(C)Cc3ccccc3)nnc12 | 486 | -14.2% (inactive) | 0.2% (inactive) | 101 | -78.1% (inactive) | 170 | -0.537 (inactive) | 1.9e-05 (inactive) | 0.00576 (inactive) | 8.18% (inactive) | 26.3% (inactive)
CCOC(=O)C1=C(c2ccccc2)N2CCN=C2S1 | 507 | -12.1% (inactive) | 18.9% (inactive) | 59 | -12.3% (inactive) | 94.2 | -0.521 (inactive) | -1.6e-06 (inactive) | 0.00413 (inactive) | 1.18% (inactive) | 6.97% (inactive)
CC1CCc2nn(CC(=O)NCCN3CCCCC3C)cc2C1 (stereo not drawn) | 621 | 12% (inactive) | -27.1% (inactive) | 106 | -11.5% (inactive) | 108 | -0.62 (inactive) | 6.4e-06 (inactive) | 0.00605 (inactive) | 7.09% (inactive) | 33.8% (inactive)
CCOC(=O)C1=C(C)Nc2nc(SCC(=O)OC)nn2C1c1cc(F)cc(F)c1 (stereo not drawn) | 432 | -15.7% (inactive) | -6.3% (inactive) | 96.1 | 1% (inactive) | 96 | -0.592 (inactive) | -3.9e-05 (inactive) | 0.00688 (inactive) | 2.11% (inactive) | 8.56% (inactive)
Cc1nn(C)c(C)c1CN(C)C(=O)c1cc2nc(-c3ccco3)cc(C(F)(F)F)n2n1 | 419 | 5.7% (inactive) | -21.4% (inactive) | 128 | -33.1% (inactive) | 106 | -0.182 (inactive) | -2e-05 (inactive) | 0.00389 (inactive) | 1.09% (inactive) | -8.24% (inactive)
OC1C[N+]2(CCCCC2)C1 | 278 | 9.3% (inactive) | -10.6% (inactive) | 104 | 62.9% (active) | 111 | -0.497 (inactive) | -5.4e-05 (inactive) | 0.00461 (inactive) | 11.5% (inactive) | 10.3% (inactive)
CC1CCN(c2oc(-c3ccccc3F)nc2C#N)CC1 | 578 | 5% (inactive) | -3.3% (inactive) | 122 | -32.2% (inactive) | 114 | -0.411 (inactive) | 7.4e-06 (inactive) | 0.00601 (inactive) | -30.7% (inactive) | -73.4% (inactive)
COCCn1c(SCC(=O)Nc2sc(C)c(C)c2C#N)nnc1C(C)C | 593 | -11.7% (inactive) | 25.9% (inactive) | 73 | 18.9% (inactive) | 78.2 | -0.491 (inactive) | -7.2e-05 (inactive) | 0.00431 (inactive) | 11.9% (inactive) | 5.56% (inactive)
Cc1csc2nc(CNC(=O)c3ccco3)cn12 | 518 | -8.8% (inactive) | -5.9% (inactive) | 90.4 | -27.7% (inactive) | 71 | -0.511 (inactive) | -5.4e-05 (inactive) | 0.00553 (inactive) | -23.7% (inactive) | -70.6% (inactive)
O=c1ccc2cc3c([nH]c4ccc(Br)cc43)oc-2c1O | 447 | 4.7% (inactive) | -0.5% (inactive) | 111 | -84.7% (inactive) | 109 | -0.596 (inactive) | -5.1e-05 (inactive) | 0.00638 (inactive) | 11.2% (inactive) | 24.2% (inactive)
COC(=O)c1c(N)sc(C(=O)N2CCOCC2)c1C | 261 | -5.1% (inactive) | 3% (inactive) | 82.3 | 60.2% (inactive) | 32.3 | -0.439 (inactive) | -5.8e-06 (inactive) | 0.00581 (inactive) | -4.15% (inactive) | -5.07% (inactive)
O=C(COc1ccccc1)N1CCN(C(=O)c2cccc(F)c2)CC1 | 725 | 1% (inactive) | -0.2% (inactive) | 111 | 7.6% (inactive) | 97.2 | -0.447 (inactive) | -3.8e-05 (inactive) | 0.00634 (inactive) | 8.19% (inactive) | 29.6% (inactive)
